Source: PubChem BioAssay (Tox21)
Records with an inconclusive call do not appear. Active and inactive are the calls of the source. Unless noted, calls come from the whole dose curve; as a rule, active = well fitted curve in the direction sought with a large enough effect in the repeat runs; inconclusive = weak or mixed curves; inactive = no such curve, though single readings can be large; an effect the other way counts as inactive or inconclusive.

Key:
[1] = qHTS assay for small molecules that induce genotoxicity in human embryonic kidney cells expressing luciferase-tagged ATAD5 (AID 651632); note: nearly all actives have a fitted effect of over 15% in size
Procedure, shortened: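 Reporter cells (HEK293T) express luciferase-tagged ATAD5, a protein that accumulates after DNA damage. Treat 16 hr at 37C/5% CO2, add Amplite, wait 30 min at RT, and read luminescence.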

[2] = qHTS assay for small molecule agonists of the p53 signaling pathway - cell viability (AID 651633; calls by dose curve; note: nearly all actives have a fitted effect of over 30% in size; note: potency is the fitted concentration of half-maximal effect)
Procedure, shortened: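 p53RE-bla cells, seeded at 4,000 per well and rested 5 h at 37 C/5% CO2, received compounds in DMSO for 16 h at 37 C. CellTiter-Glo was then added, and luminescence was read after 30 min at room temperature to gauge cytotoxicity.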

[3] = qHTS assay for small molecules that induce genotoxicity in human embryonic kidney cells expressing luciferase-tagged ATAD5 - cell viability (AID 651634; calls by dose curve; note: nearly all actives have a fitted effect of over 25% in size)
Procedure, shortened: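 Seeding of 2,000 HEK293T ATAD5-luciferase cells per well preceded pin-tool compound transfer. Plates sat 15.5 hr at 37C under 5% CO2, then fluorescence was read after 30 min with CellTiter-Fluor.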

[4] = qHTS assay for small molecule disruptors of the mitochondrial membrane potential - cell viability (AID 720634; calls by dose curve;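 note: human HepG2 liver cancer cells; series mostly up to about 83 µM; nearly all actives have a fitted effect of over 20% in size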)
Procedure, shortened: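 Measuring cytotoxicity alongside mitochondrial potential, the screen quantified ATP by luminescence in HepG2 cells after 1 hr compound incubation and a 30 min room-temperature CellTiter-Glo step.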

[5] = qHTS assay to test for compound auto fluorescence at 590 nm (red) in HepG2 cells (AID 720674)
Procedure, shortened: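 Compound auto-fluorescence is scored relative to Rose Bengal sodium, measured at 540/590 nm in live HepG2 cultures after 1 hr compound contact (37 C, 5% CO2).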

[6] = qHTS assay to test for compound auto fluorescence at 535 nm (green) in HepG2 cells (AID 720675)
[7] = qHTS assay to test for compound auto fluorescence at 460 nm (blue) in HEK293 cells (AID 720678)
Procedure, shortened: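 Blue-channel (Ex/Em 405/460 nm) intensity measured in HEK293 cultures after overnight compound exposure at 37C; signal expressed relative to triamterene. Cells plated 2,000 per well in 10% dialyzed FBS medium and allowed 4-5 hr to attach.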

[8] = qHTS assay to test for compound auto fluorescence at 590 nm (red) in HEK293 cells (AID 720679)
Procedure, shortened: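 Red-channel autofluorescence (Ex/Em 540/590 nm; Rose Bengal sodium reference) was measured after overnight 37C, 5% CO2 exposure of attached HEK293 cells, 2,000 per well in medium with 10% dialyzed FBS.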

[9] = qHTS assay to test for compound auto fluorescence at 535 nm (green) in HEK293 cells (AID 720680)
[10] = qHTS assay to test for compound auto fluorescence at 460 nm (blue) in HEK293 cell free culture (AID 720681)
Procedure, shortened: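 Test compounds were pinned into cell-free culture medium (DMEM with 10% FBS) and fluorescence was read directly at Ex/Em 405/460 nm. Signals were expressed as fluorescence equivalents of triamterene, with DMSO vehicle as control.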

[11] = qHTS assay to test for compound auto fluorescence at 590 nm (red) in HEK293 cell free culture (AID 720683)
Procedure, shortened: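 Tox21 10K library compounds were pinned into cell-free DMEM with 10% FBS and fluorescence was read at excitation 540 nm. Activity is expressed as Rose Bengal sodium equivalency.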

[12] = qHTS assay to test for compound auto fluorescence at 590 nm (red) in HepG2 cell free culture (AID 720684)
Procedure, shortened: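 Measured in medium alone (MEM containing 10% FBS) following pintool addition of compound; emission at 590 nm with 540 nm excitation, referenced to Rose Bengal sodium.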

[13] = qHTS assay to test for compound auto fluorescence at 460 nm (blue) in HepG2 cell free culture (AID 720685)
Procedure, shortened: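 Compound (23 nL) or DMSO pinned into cell-free MEM with 10% FBS; blue fluorescence read at 405/460 nm excitation/emission, expressed as auto-fluorescence equivalency to triamterene.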

[14] = qHTS assay to test for compound auto fluorescence at 535 nm (green) in HepG2 cell free culture (AID 720686)
[15] = qHTS assay to test for compound auto fluorescence at 460 nm (blue) in HepG2 cells (AID 720687)
Procedure, shortened: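 Cells (2,000/well in MEM with 10% FBS) attached overnight at 37 C, then were exposed to compound or DMSO for 1 hr at 37 C, 5% CO2. Fluorescence read at Ex/Em 405/460 nm, expressed as triamterene-equivalent signal.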

[16] = biological target: Glucocorticoid receptor (Homo sapiens) (UniProt P04150); assay: qHTS assay to identify small molecule agonists of the glucocorticoid receptor (GR) signaling pathway (AID 720691; active = well fitted activation curve with a large enough effect in the signal ratio in the repeat runs, not every such curve was filed as active; the % refers to the signal ratio)
Glucocorticoid receptor (Homo sapiens), sequence (P04150 whole entry, looked up): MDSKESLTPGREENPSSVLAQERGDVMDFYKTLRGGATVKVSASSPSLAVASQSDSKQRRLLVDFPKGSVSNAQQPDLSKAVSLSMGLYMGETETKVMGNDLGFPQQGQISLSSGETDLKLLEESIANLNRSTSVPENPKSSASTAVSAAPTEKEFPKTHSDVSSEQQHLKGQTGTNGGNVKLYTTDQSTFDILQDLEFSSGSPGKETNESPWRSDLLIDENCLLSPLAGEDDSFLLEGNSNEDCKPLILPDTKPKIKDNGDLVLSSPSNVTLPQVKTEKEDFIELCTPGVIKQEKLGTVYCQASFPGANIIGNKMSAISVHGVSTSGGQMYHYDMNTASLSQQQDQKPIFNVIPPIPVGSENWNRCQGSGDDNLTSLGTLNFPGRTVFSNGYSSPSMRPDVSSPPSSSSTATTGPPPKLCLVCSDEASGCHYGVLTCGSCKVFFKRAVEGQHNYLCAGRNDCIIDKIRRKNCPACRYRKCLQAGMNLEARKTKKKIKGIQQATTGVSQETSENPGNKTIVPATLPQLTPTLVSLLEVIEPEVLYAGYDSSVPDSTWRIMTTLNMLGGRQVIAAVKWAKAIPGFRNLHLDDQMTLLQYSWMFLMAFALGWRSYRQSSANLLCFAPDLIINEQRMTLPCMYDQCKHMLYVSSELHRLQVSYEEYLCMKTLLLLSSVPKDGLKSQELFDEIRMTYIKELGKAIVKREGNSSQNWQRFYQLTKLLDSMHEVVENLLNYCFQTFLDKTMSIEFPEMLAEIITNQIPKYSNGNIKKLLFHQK
Procedure, shortened: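 Reporter read-out: fluorescence intensity following 2 h room-temperature LiveBLAzer B/G FRET substrate loading. Prior step: GR-bla HeLa cells held 4 h, then treated 18 h at 37 C.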

[17] = qHTS assay to test for compound auto fluorescence at 535 nm (green) in HEK293 cell free culture (AID 720682)
Procedure, shortened: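 Using fluorescein as calibrant, autofluorescence was quantified at 485/535 nm in cell-free DMEM containing 10% FBS after pintool addition of compound or vehicle.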

[18] = qHTS assay for small molecule disruptors of the mitochondrial membrane potential (AID 720635)
Procedure, shortened: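 HepG2 cells (2,000/well) attached overnight at 37C, then took compound for 1 hr at 37C, 5% CO2. Mito-MPS dye was added for 30 min; fluorescence was read at 490/535 nm (monomers) and 540/590 nm (aggregates).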

[19] = biological target: Glucocorticoid receptor (Homo sapiens) (UniProt P04150); assay: qHTS assay to identify small molecule antagonists of the glucocorticoid receptor (GR) signaling pathway (AID 720692; active = well fitted inhibition curve with a large enough effect in the signal ratio in the repeat runs, not every such curve was filed as active; the % refers to the signal ratio; note: potency is the fitted concentration of half-maximal effect)
Procedure, shortened: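 Dexamethasone (5 nM final) stimulated a stably integrated GRE-beta-lactamase reporter in HeLa cells during 18 h co-incubation with compounds; signal was quantified as fluorescence intensity of B/G FRET substrate after 2 h.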
% is set by controls: 0 for no effect and ±100 for the full control effect.

CCCCCC/C=C/C=O
inactive: Potency [1] | Potency [2] | Potency [3] | Potency [4] | outcome [5] | outcome [6] | Potency [7] | outcome [8] | outcome [9] | Potency [10] | outcome [11] | outcome [12] | Potency [13] | outcome [14] | Potency [15] | Potency [16]

CN1CCC(=C2c3ccccc3CCc3sccc32)CC1
inactive: Potency [1] | Potency [2] | Potency [3] | Potency [4] | outcome [5] | outcome [6] | Potency [7] | outcome [8] | outcome [9] | Potency [10] | outcome [17] | outcome [11] | outcome [12] | Potency [13] | Potency [16]

O=[N+]([O-])c1cccc(Cl)c1Cl
inactive: Potency [1] | Potency [3] | Potency [4] | outcome [5] | outcome [6] | Potency [7] | outcome [8] | outcome [11] | outcome [12] | Potency [13] | outcome [14] | Potency [15] | Potency [16]

CC(C)c1ccc2c(C(C)C)cc(C(C)C)c(S(=O)(=O)O)c2c1
inactive: Potency [2] | Potency [3] | Potency [4] | outcome [5] | outcome [6] | Potency [7] | outcome [8] | outcome [9] | Potency [10] | outcome [17] | outcome [11] | outcome [12] | Potency [13] | outcome [14] | Potency [15] | Potency [16]

NCCCN(CCO)CCO
inactive: Potency [1] | Potency [3] | Potency [4] | outcome [5] | outcome [6] | Potency [7] | outcome [8] | outcome [9] | Potency [10] | outcome [17] | outcome [11] | outcome [12] | outcome [14] | Potency [15]

NC(N)=N/N=C/c1c(Cl)cccc1Cl
inactive: Potency [3] | Potency [4] | outcome [5] | outcome [6] | Potency [7] | outcome [8] | outcome [9] | Potency [10] | outcome [17] | outcome [11] | outcome [12] | Potency [13] | outcome [14] | Potency [15]

N#CCCNCCC#N
inactive: Potency [2] | Potency [3] | Potency [4] | Potency [18] | outcome [5] | Potency [7] | outcome [8] | outcome [9] | Potency [10] | outcome [17] | outcome [11] | outcome [12] | Potency [13] | Potency [15]

O=C(O)[C@@H]1[C@H]2C[C@H]3c4[nH]c5ccccc5c4CCN3C[C@@H]2CC[C@@H]1O
inactive: Potency [1] | Potency [3] | Potency [4] | fluorescence, relative to Rose Bengal [5] 0.127% [at 18.6 µM] | fluorescence, % of fluorescein control [6] 0.513% [at 18.6 µM] | fluorescence, % of triamterene [7] 4.22% [at 18.6 µM] | fluorescence, % of fluorescent control [8] -0.335% [at 18.6 µM] | fluorescence, % of fluorescent control [10] 4.98% [at 18.6 µM] | fluorescence, % of fluorescent control [11] 0.0861% [at 18.6 µM] | fluorescence, % of Rose Bengal [12] -0.199% [at 18.6 µM] | fluorescence, % of fluorescent control [13] 4.25% [at 18.6 µM] | fluorescence, % of fluorescein control [14] 0.287% [at 18.6 µM] | fluorescence, % of fluorescent control [15] 5.05% [at 18.6 µM] | Potency [16] | Potency [19]

O=S1(=O)c2cccc3cccc(c23)N1CCCN1CCN(c2ccc(F)cc2)CC1
inactive: Potency [2] | Potency [3] | Potency [4] | outcome [5] | outcome [6] | Potency [7] | outcome [8] | outcome [9] | Potency [10] | outcome [17] | outcome [11] | outcome [12] | Potency [13] | outcome [14] | Potency [15] | Potency [16] | Potency [19]

O=S1(=O)N=C(O)c2ccccc21
inactive: Potency [3] | Potency [4] | Potency [18] | outcome [5] | Potency [7] | outcome [8] | outcome [9] | Potency [10] | outcome [17] | outcome [11] | outcome [12] | Potency [13] | Potency [15]

O=C1CCCCCO1
inactive: Potency [1] | Potency [3] | outcome [5] | outcome [6] | Potency [7] | outcome [8] | outcome [9] | Potency [10] | outcome [17] | outcome [11] | outcome [12] | Potency [13] | outcome [14] | Potency [16]

CCN(CC)CCNC(C(=O)OCCC(C)C)c1ccccc1 (centres undefined)
inactive: Potency [1] | Potency [3] | Potency [4] | outcome [5] | outcome [6] | Potency [7] | outcome [8] | outcome [9] | Potency [10] | outcome [17] | outcome [11] | outcome [12] | Potency [13] | Potency [15] | Potency [16] | Potency [19]

OC(CCN1CCCCC1)(c1ccccc1)C1CCCCC1 (centres undefined)
inactive: Potency [3] | Potency [4] | outcome [5] | outcome [6] | Potency [7] | outcome [8] | outcome [9] | Potency [10] | outcome [17] | outcome [11] | outcome [12] | outcome [14] | Potency [15]

Cc1cc(O)ccc1N
inactive: Potency [1] | Potency [3] | outcome [5] | outcome [6] | Potency [7] | outcome [8] | outcome [9] | Potency [10] | outcome [17] | outcome [11] | outcome [12] | Potency [13] | outcome [14] | Potency [15] | Potency [16]

O=C(Cl)c1ccc([N+](=O)[O-])cc1
inactive: Potency [1] | Potency [3] | Potency [4] | outcome [5] | outcome [6] | Potency [7] | outcome [8] | outcome [9] | Potency [10] | outcome [11] | outcome [12] | Potency [13] | outcome [14] | Potency [16] | Potency [19]

CC(Cc1cccc(C(F)(F)F)c1)NCCOC(=O)c1ccccc1 (centres undefined)
inactive: Potency [1] | Potency [4] | outcome [5] | outcome [6] | Potency [7] | outcome [8] | outcome [9] | Potency [10] | outcome [17] | outcome [11] | outcome [12] | Potency [13] | outcome [14] | Potency [15] | Potency [16] | Potency [19]

C=CC(=O)OCC(C)OCC(C)OCC(C)OC(=O)C=C (centres undefined)
active: Potency [2] 24.3 µM | Potency [19] 43.6 µM
inactive: Potency [4] | outcome [5] | Potency [7] | outcome [8] | outcome [9] | Potency [10] | outcome [11] | outcome [12] | Potency [13] | Potency [15] | Potency [16]
